In PubChem BioAssay AID463173 (ICCB-Longwood Screening Facility, Harvard Medical School, 2010):
In all, about 52,000 compounds went through this assay and about 4,300 (8.3%) were called active. For the sample, actives were picked, then their nearest neighbours and some compounds at random. Values without a mark were called inactive. No stated cut-off is given here; in the data, active means survival mostly below about 52% (no sharp cut-off); inactive means mostly above about 56%.

What follows are compounds tested on DeltatarO mutant (assay: S. aureus survival, RN4220 and DeltatarO strains – OD600, teichoic acid synthesis inhibitors, primary screen (AID 463173)). Conditions: S. aureus RN4220 wild type/DeltatarO growth, OD600, 18 h, hits give low values, screened at 18.75 µg/mL (by protocol).

| SMILES | survival |
| --- | --- |
| CC(NC(=O)Nc1ccccc1C(F)(F)F)c1c(-n2cccc2)sc2c1CCCC2 (stereo not drawn) | 104% |
| Cc1cccc(N2CCN(S(=O)(=O)c3ccc4c(c3)C(C(C)C)C(=O)N4)CC2)c1C (stereo not drawn) | 55% |
| Cc1ccc(CNC(=O)Cn2c(SCC(=O)Nc3ccc(F)cc3)nc3ccccc32)cc1 | 126% |
| CCC(C)NC(=O)c1sc2nc(C)c(C(=O)Nc3ccc(C)cc3C)c(-c3ccc(NC(C)=O)cc3)c2c1N (stereo not drawn) | 88% |
| COc1cc(C2CC(=O)c3c([nH]c(C(=O)OC4CCCC4)c3C)C2)cc(OC)c1OC (stereo not drawn) | 51% (active) |
| COc1cccc(OCc2nc3ccccc3n2CCOc2ccccc2)c1 | 35% (active) |
| O=C(O)c1cc(-c2ccccc2)on1 | 100% |
| C=CCn1c(SC)nc2c1c(=O)[nH]c(=O)n2C | 94% |
| CCOC(=O)c1ccccc1NC(=O)CN1C(=O)CC(c2ccccc2)Sc2ccccc21 (stereo not drawn) | 92% |
| Cc1nn(-c2ccccc2)c2sc(C(=O)Nc3ccc(Cl)cc3Cl)cc12 | 71% |
| COc1ccc(CNC(=O)CCc2c(C)nn(-c3ccc(N4CCCCC4)nn3)c2C)c(OC)c1 | 52% (active) |
| CCn1nc(-c2ccccc2)c(-c2ccccc2)c(C(=O)Nc2nc(C)c(C(C)=O)s2)c1=O | 53% |
| Cc1cc(C)n2nc(-c3ccc(Cl)cc3)nc2n1 | 76% |
| O=C(c1cc(-c2ccc(O)cc2)on1)N1CCN(c2ccccc2)CC1 | 96% |
| COc1ccc(NC(=O)Cn2c(=O)n(Cc3nc(-c4ccccc4)no3)c(=O)c3cc4c(cc32)OCO4)c(OC)c1 | 94% |
| O=C(NCc1ccccc1Cl)c1cc2cccc3c2n1CCS3 | 115% |
| O=S1(=O)CCC(NNC(=S)Nc2ccccc2)C1 (stereo not drawn) | 100% |
| Nc1ncc(S(=O)(=O)NCc2cccc(Cl)c2)cn1 | 74% |
| Cc1ccc(S(=O)(=O)N(C#N)c2nc(C)cc(C)n2)cc1 | 71% |
| CCCCC(=O)Nc1nnc(S(=O)(=O)N(CC)c2cc(C)cc(C)c2)s1 | 66% |
| O=C(c1ccc(Cl)cc1)n1nc(-c2ccccc2)nc1NCc1ccco1 | 29% (active) |
| COCc1cc(C)nc2c1C(=O)NC(c1ccc(NC(C)=O)cc1)N2Cc1ccccc1 (stereo not drawn) | 74% |
| CC(C)COc1ccc(C(=O)Nc2nnc(S(=O)(=O)N(C)Cc3ccco3)s2)cc1 | 79% |
| CCN(CC)CCN(C(=O)c1ccco1)c1nc2c(C)c(C)ccc2s1 | 77% |

| SMILES | survival |
| --- | --- |
| CCOc1ccc(NC(=O)c2oc3ccccc3c2NC(=O)COc2cccc(OC)c2)cc1 | 78% |
| Oc1ccc(NCc2ccccc2OCc2ccccc2)cc1 | 61% |
| CCC1CC(/C(C)=N/NC(N)=O)OC1=O (stereo not drawn) | 71% |
| COc1ccccc1CNC(=O)CCC1N=C2c3ccccc3N=C(SCc3ccc(C)cc3)N2C1=O (stereo not drawn) | 112% |
| COc1ccc2cc(-c3nc(Cl)c4c5c(sc4n3)CCCC5)c(=O)oc2c1 | 76% |
| CCc1ccc(NC(=O)c2cnn(-c3ccccc3)c2-n2cccc2)cc1 | 31% (active) |
| O=C(CCCN1C(=O)C(c2ccccc2)Oc2cccnc21)Nc1ccccc1C(F)(F)F (stereo not drawn) | 100% |
| COc1ccc(C(=O)c2oc3ccccc3c2NC(=O)c2cc(=O)c3ccc(C)cc3o2)cc1Cl | 44% (active) |
| Fc1ccc(NCc2nc3ccccc3n2CCOc2ccccc2Cl)cc1 | 91% |
| Cc1ccc(C)c(OCc2nc3ccccc3n2C)c1 | 59% |
| COc1ccc(CNC(=O)C(=O)NCC(c2ccco2)S(=O)(=O)c2cccs2)cc1 (stereo not drawn) | 60% |
| COc1ccc(NC(=O)C2CCC(CNS(=O)(=O)c3ccc(Br)s3)CC2)c(OC)c1 (stereo not drawn) | 74% |
| COc1ccc(NC(=O)Cn2c(=O)n(CCc3ccccc3)c(=O)c3sc4ccccc4c32)cc1 | 76% |
| O=C(NC1CCCC1)C(c1ccsc1)N(C(=O)Cc1cccs1)c1ccccc1 (stereo not drawn) | 86% |
| CC(C)NC(=O)c1cc2c(Cl)nc3ccccc3c2s1 | 56% |
| CCOC(=O)c1c(-c2ccccc2)oc2ccc(OCc3cccc(Br)c3)cc12 | 38% (active) |
| Cc1cccc(C(=O)Nc2nnc(S(=O)(=O)N3CCCc4ccccc43)s2)c1 | 17% (active) |
| COCCCn1c(SCC(=O)Nc2ccc(F)cc2)nc2c(sc3ccccc32)c1=O | 81% |
| COc1ccc(-c2nc3sc(CCNC(=O)c4ccccc4C)c(C)n3n2)cc1 | 77% |
| Cc1ccc2c(c1)sc1nc(=O)n(-c3ccc(Cl)c(Cl)c3)c(=O)n12 | -6% (active) |
| COc1ccc(NC(=O)CN2C(=O)COc3ccc(S(=O)(=O)NC4CCCC4)cc32)cc1OC | 75% |
| CCCCCc1nn2cc(-c3ccccc3)nc2s1 | 105% |
| CCc1cccc(NC(c2nnc(-c3ccccc3)o2)c2ccc(F)cc2Cl)c1 (stereo not drawn) | 83% |
| O=C(NCc1ccc(F)cc1)C1CCCCN1S(=O)(=O)c1ccc(F)cc1 (stereo not drawn) | 32% (active) |

| SMILES | survival |
| --- | --- |
| COc1nc(-c2ccccc2)ccc1-c1noc(C(C)C)n1 | 91% |
| COc1ccccc1NC(=O)c1cc(=O)c2ccc(C)c(C)c2o1 | 41% (active) |
| Cc1ccc(CN2c3ccccc3-c3nc(SCC(=O)Nc4c(C)cc(C)cc4C)ncc3S2(=O)=O)cc1 | 128% |
| CCOC(=O)c1ccccc1NC(=O)CSc1cc(C)[nH]c(=O)n1 | 88% |
| Cc1ccc(Nc2ncc(C(=O)Nc3ccc(F)cc3F)c3ccccc23)cc1Cl | 37% (active) |
| CCCN(C(=O)c1cc2c(s1)-c1c(C)cccc1OC2)c1ccc(OCC)cc1 | 98% |
| O=C(Nc1ccc(F)cc1)c1ccc(Cn2nc(N3CCN(c4ccccc4)CC3)ccc2=O)o1 | 82% |
| COc1ccc(S(=O)(=O)c2cnc3cc(OC)c(OC)cc3c2N2CCCC(C)C2)cc1 (stereo not drawn) | 116% |
| CSCCC(NS(=O)(=O)c1ccc2c(c1)oc(=O)n2C)C(=O)Nc1ccc(Cl)cc1 (stereo not drawn) | 94% |
| Cc1ccc(S(=O)(=O)NC2CCCCC2)c2nsnc12 | 78% |
| COc1cccc(CNC(=O)c2ccc3c(c2)N(Cc2ccc(F)cc2Cl)C(=O)c2ccccc2S3)c1 | 25% (active) |
| COc1ccc2ncc3c(-c4ccccc4)nn(-c4ccc(C)c(C)c4)c3c2c1 | 18% (active) |
| CCOC(=O)c1noc2ncn(CC(=O)Nc3ccc(F)cc3Cl)c(=O)c12 | -5% (active) |
| COc1cccc(Nc2sc(C(=O)c3ccc(F)cc3)c(N)c2C(=O)NCc2ccc(C)cc2)c1 | 91% |
| Cc1nc(N2CCOCC2)c2c(C(=O)NCCc3ccccc3)c(C)oc2n1 | 0% (active) |
| CCCNC(=O)c1cnc2sc(N3CCCCCC3)nn2c1=O | 78% |
| Cc1ccsc1CN(Cc1ccco1)C(=O)c1ccc(Cl)cc1 | 34% (active) |
| COc1ccc(NC(=O)c2c(C)oc3ccc(O)c(CN4CCCC4)c23)cc1Cl | 80% |
| Cc1ccccc1CN1c2ccccc2-c2nc(SCC(=O)NCc3ccccc3)ncc2S1(=O)=O | 20% (active) |
| CCCSc1ncc(Cl)c(C(=O)Nc2c(C(=O)c3ccc(F)cc3)oc3ccccc23)n1 | 44% (active) |
| Cc1nn(-c2ccccc2)c2c1N(CCCC(=O)NCc1ccc(Cl)cc1)C(=O)CS2 | 94% |
| Cc1ccc(NC(=O)Cn2cc(S(=O)(=O)N3CCC(C)CC3)c3ccccc3c2=O)c(Br)c1 | 84% |
| C=Cc1ccc(Cn2c(=O)cc(C)c3c(C)nn(C)c32)cc1 | 8% (active) |
| Cc1oc2ncnc(N3CCCCC3)c2c1C(=O)NCC1CCN(Cc2ccc(F)cc2)CC1 | 77% |

| SMILES | survival |
| --- | --- |
| O=C(CS(=O)(=O)c1cccc2nsnc12)Nc1ccc(F)cc1F | 102% |
| Cc1ccc(C2=Nc3ccccc3N(CC(=O)NCc3ccc(Cl)cc3)C(=O)C2)cc1C | 55% |
| COc1ccc(OC(=O)c2cn(-c3cccc(OC)c3)c(=O)c3ccccc23)cc1 | 80% |
| C/C(=N\NC(=O)CNc1ccccc1)c1ccccc1 | 85% |
| CCOC(=O)c1c(NC(=O)CS(=O)(=O)c2ccc(C)cc2)sc2c1CCC(C)C2 (stereo not drawn) | 102% |
| COc1ccccc1CNC(=O)CCc1c(C)c2ccc(OC)c(C)c2oc1=O | 74% |
| CCOC(=O)CSc1ncnc2sc3c(c12)CCC3 | 96% |
| CCN(CC)c1ccc(NC(=O)CCS(=O)(=O)c2cc3c(cc2Cl)NC(=O)CO3)c(C)c1 | 86% |
| Cc1cccc(-n2c(SCC(N)=O)nc3ccccc3c2=O)c1 | 90% |
| COc1ccc(N2CCN(c3nc4ccc(C)cc4n4nnnc34)CC2)cc1 | -5% (active) |
| COc1ccc(OCC(=O)N(Cc2cccc(OC)c2)C2CCS(=O)(=O)C2)cc1 (stereo not drawn) | 79% |
| CCC(C)NC(=O)CSc1nc2c(sc3ccccc32)c(=O)n1CCc1ccc(OC)c(OC)c1 (stereo not drawn) | 66% |
| Cc1ccc(C(=O)c2oc3ccccc3c2NC(=O)COc2ccc(C(C)C)cc2)cc1 | 73% |
| CCn1c(C(=O)NCc2ccccc2Br)cc2oc3ccccc3c21 | 48% |
| CC(C)(C)OC(=O)N1CCC(c2c(C(=O)NC3CCCCC3)cnn2-c2cccc(F)c2)CC1 | 128% |
| Cn1nc(C(=O)N2CCN(c3ccc(F)cc3)CC2)c2c1-c1ccccc1SC2 | 77% |
| O=C(COc1ccc(F)cc1)NCc1ccc2c(c1)CCN2C(=O)c1ccccc1 | 81% |
| CCOC(=O)c1ccc(NC(=O)Cn2nc3c4ccccc4n(Cc4cccc(F)c4)cc-3c2=O)cc1 | 82% |
| O=C(NCCc1ccccc1)c1cc2sccc2n1Cc1ccc(F)cc1 | 72% |
| CN(C(=O)CCc1nc(-c2ccccc2F)no1)c1ccc(Cl)cc1 | 56% |
| N#Cc1c(-c2cccs2)cc(-c2cccs2)nc1SCc1cccnc1 | 65% |
